Laboratory results as given in PubChem BioAssay (NCATS).
Inconclusive results are not listed. Calls of active or inactive are those of the source. The call rests on the fitted dose curve; in most records, active means well fitted curve in the direction sought with a large enough effect; inconclusive means small, poorly fitted or top-dose-only effect, or another doubt; inactive means no such curve, though single readings can be large; an effect the other way counts as inactive or inconclusive.

How the values were obtained:
[1] = test system: Zika virus NS2B-NS3 protease; test: Primary screen GU AMC qHTS for Zika virus inhibitors (AID 1347154);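 further: 0% = no-inhibitor control and -100% = no-enzyme control; nearly all actives have a fitted effect of over 70% in size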
Summary of the method: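 Unlinked Zika NS2B hydrophilic domain/NS3 protease domain noncovalent complex (25 nM final) in 10 mM Tris-HCl pH 8.0, 0.01% Tween 20, with AMC peptide substrate. Fluorescence (ex 340, em 450 nm) change over 15 min, room temperature; percent inhibition fitted to 4-parameter Hill equation.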

[2] = Counterscreen qHTS for small molecule stabilizers of the endoplasmic reticulum resident proteome: GLuc-NoTag assay (AID 1508627);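 further: SH-SY5Y cells given compound then 100 nM thapsigargin to empty ER calcium; series mostly up to about 76 µM; 0% = thapsigargin alone and -100% = DMSO vehicle control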
Summary of the method: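 SH-SY5Y cells stably expressing constitutively secreted GLuc (no SERCaMP tag) were pre-incubated 5 h, treated with compound for 19 h, then 100 nM thapsigargin for 4 h at 37C; medium GLuc read by coelenterazine luminescence.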

[3] = Cell Viability qHTS for small molecule stabilizers of the endoplasmic reticulum resident proteome (AID 1508629); conditions: cell viability counter-screen, 100 nM thapsigargin for final 4 h;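 further: human SH-SY5Y neuroblastoma cells carrying the GLuc-SERCaMP reporter; compound exposure about 46 h in total before the viability read; on the % scale 0 is the no-effect control and ±100 the full control effect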

N=C(N)SCCN=C(N)N
inactive: Potency [1] | Potency [2] | max response [3] -2.13%
